The results in this text go back to PubChem BioAssay (NCI).

Common to all, as to test: NCI-60 one-dose screen, 48 h (100 = growth as untreated, 0 = no growth, -100 = all killed)
In one test the test system is SK-MEL-2 melanoma. The note with it: 10 µM unless noted.
In another test the test system is EKVX NSCLC. The note with it: 10 µM unless noted.
A further test has as its system SN12C renal. The note with it: 10 µM unless noted.
The test system of the next test is UO-31 renal. The note with it: 10 µM unless noted.
A further test deals with TK-10 renal. The note with it: 10 µM unless noted.
Another test concerns ACHN renal. The note with it: 10 µM unless noted.
A further test has as its system CCRF-CEM leukemia. The note with it: 10 µM unless noted.
A further test relates to MOLT-4 leukemia. The following applies: 10 µM unless noted.
The subject of a further test is SR leukemia. The following applies: 10 µM unless noted.
For the next test, the system named is RPMI-8226 leukemia. The following applies: 10 µM unless noted.
The next test concerns OVCAR-8 ovarian. The note with it: 10 µM unless noted.
A further test deals with OVCAR-5 ovarian. The note with it: 10 µM unless noted.
For another test, the system named is OVCAR-4 ovarian. The following applies: 10 µM unless noted.
In a further test the test system is SK-OV-3 ovarian. The note with it: 10 µM unless noted.
The test system of a further test is IGROV1 ovarian. The following applies: 10 µM unless noted.
The subject of another test is HS 578T breast. The note with it: 10 µM unless noted.
In another test the test system is NCI/ADR-RES ovarian. The note with it: 10 µM unless noted.
For another test, the system named is CAKI-1 renal. The note with it: 10 µM.
The subject of the next test is A498 renal. The note with it: 10 µM unless noted.
A further test concerns OVCAR-3 ovarian. The following applies: 10 µM unless noted.

Compounds without any hit were thinned out: in the full panel of roughly 83,000, 20% have a hit.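 Cell lines were cultured in 96-well plates, exposed to a single compound concentration, and assessed for percent growth 48 hours later.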 Values without a mark were called inactive. Activity calls are given as the source filed them. Rule for the calls: active = growth percent below 10; inactive = the rest.

`CC(C)CCC[C@@H](C)[C@H]1CC[C@H]2[C@@H]3CC=C4N(c5ccccc5)C(=O)CC[C@]4(C)[C@H]3CC[C@]12C`: the growth is 101% with SK-MEL-2 melanoma; 96.7% with EKVX NSCLC; 86.2% in the test on SN12C renal; 91.7% in the test on UO-31 renal; 97.4% with TK-10 renal; 105% in the test on ACHN renal. Moreover, the growth in the test on CCRF-CEM leukemia was 92.2%; in the test on MOLT-4 leukemia, 79.9%; in the test with SR leukemia it was 92.4%; in the test on RPMI-8226 leukemia, 97.8%; in the test on OVCAR-8 ovarian it was 109%; in the test with OVCAR-5 ovarian, 102%. Further, the growth is 103% in the test with OVCAR-4 ovarian; 103% with SK-OV-3 ovarian; 99.1% in the test with IGROV1 ovarian; 109% in the test with HS 578T breast; 98.9% in the test on NCI/ADR-RES ovarian.

Turning to `CC(CCC(=O)O)[C@H]1CCC2C3C(=O)C[C@@H]4CC(=O)CC[C@]4(C)C3CC(=O)[C@@]21C` (stereo partly specified), the growth with SK-MEL-2 melanoma is 128%; in the test on EKVX NSCLC, 93.6%; with SN12C renal, 93.2%; in the test on UO-31 renal, 83.8%; with TK-10 renal, 116%; with CAKI-1 renal, 84.7%. Also, the growth was 88% in the test on A498 renal; 103% in the test with CCRF-CEM leukemia; 96.7% with MOLT-4 leukemia; 97.4% with SR leukemia; 98.8% in the test on RPMI-8226 leukemia; 103% in the test with OVCAR-8 ovarian. Further, the growth with OVCAR-4 ovarian is 112%; with SK-OV-3 ovarian, 106%; in the test with IGROV1 ovarian, 105%; with OVCAR-3 ovarian it was 117%; in the test on HS 578T breast, 105%; with NCI/ADR-RES ovarian it was 99.7%.

As to `C[C@H]1C=C(C[C@@H](O)CCCCCCCCCC[C@@H](O)[C@H]2CCC(=O)O2)C(=O)O1`, the growth in the test on SK-MEL-2 melanoma was 80.2%; in the test on EKVX NSCLC, 91%; in the test on SN12C renal, 117%; in the test with UO-31 renal it was 82%; with TK-10 renal, 100%; in the test with ACHN renal, 96.8%. In addition, the growth with CCRF-CEM leukemia is 78.5%; in the test on MOLT-4 leukemia it was 112%; in the test on SR leukemia, 114%; in the test on RPMI-8226 leukemia it was 79.9%; with OVCAR-8 ovarian, 96.7%; with OVCAR-5 ovarian, 91.7%. Besides, the growth in the test with OVCAR-4 ovarian is 97.6%; with SK-OV-3 ovarian, 110%; in the test with IGROV1 ovarian, -23.5% (active); in the test with HS 578T breast it was 128%; with NCI/ADR-RES ovarian it was 99.6%.

With `COc1ccc(/C=C2\CS(=O)(=O)C/C(=C\c3ccc(OC)cc3)C2=O)cc1`, the growth is -7.45% (active) in the test with SK-MEL-2 melanoma; 11.4% with EKVX NSCLC; -52.1% (active) in the test on SN12C renal; -100% (active) with UO-31 renal; 2.72% (active) with TK-10 renal; -51% (active) in the test on ACHN renal. The growth in the test on CCRF-CEM leukemia is -0.95% (active); in the test on MOLT-4 leukemia, -16.1% (active); in the test with RPMI-8226 leukemia it was -41.2% (active); with OVCAR-8 ovarian, -44.8% (active); in the test on OVCAR-5 ovarian it was -20.2% (active); with OVCAR-4 ovarian, 12.3%. Besides, the growth with SK-OV-3 ovarian is 25.4%; with OVCAR-3 ovarian, -66.2% (active); with HS 578T breast it was 48%; in the test on NCI/ADR-RES ovarian, 10.5%.

As for `C=C1C(=O)O[C@H]2[C@H]1CC/C(CNC(=O)/C1=C/CC[C@@]3(C)O[C@H]3[C@H]3OC(=O)C(=C)[C@@H]3CC1)=C\CC[C@@]1(C)O[C@@H]21`, the growth with SK-MEL-2 melanoma is 88.7%; with EKVX NSCLC it was 86.2%; in the test with SN12C renal, 96.7%; in the test with UO-31 renal, 95.5%; with TK-10 renal, 102%; in the test on ACHN renal, 97.6%. For the same compound, the growth with CCRF-CEM leukemia is 42.6%; in the test with MOLT-4 leukemia, 93.5%; in the test on SR leukemia it was 92.4%; in the test with RPMI-8226 leukemia it was 78.8%; in the test on OVCAR-8 ovarian, 92.2%; in the test with OVCAR-5 ovarian, 111%. The growth is 86.9% in the test with OVCAR-4 ovarian; 89.8% in the test on SK-OV-3 ovarian; 102% in the test with IGROV1 ovarian; 85.1% in the test with OVCAR-3 ovarian; 112% in the test with HS 578T breast; 99.7% in the test with NCI/ADR-RES ovarian.

Turning to `Nc1nc(Nc2ccc(OCc3cccc(F)c3)cc2)c2c(n1)[nH]c1ccc(O)cc12`, the growth in the test on SK-MEL-2 melanoma is -63% (active); in the test on EKVX NSCLC, 10.5%; in the test on SN12C renal, -69.3% (active); in the test with UO-31 renal it was -93.5% (active); with TK-10 renal it was -9.4% (active); with ACHN renal it was -26.8% (active). For the same compound, the growth in the test on CCRF-CEM leukemia is -9.7% (active); in the test with MOLT-4 leukemia, -28% (active); with SR leukemia it was -48.3% (active); with RPMI-8226 leukemia, -37.5% (active); with OVCAR-8 ovarian, -61.7% (active); with OVCAR-5 ovarian it was 0.474% (active). Also, the growth is -62.2% (active) in the test with OVCAR-4 ovarian; -1.21% (active) in the test on SK-OV-3 ovarian; -21.8% (active) in the test on IGROV1 ovarian; -86.4% (active) in the test with OVCAR-3 ovarian; -21.9% (active) in the test with HS 578T breast; 32.3% in the test with NCI/ADR-RES ovarian.

As to `CC(C)(C)OC(=O)N1CCN(CCn2cc(C(F)(F)F)c3c(Cl)ncnc32)CC1`, the growth with SK-MEL-2 melanoma is 44.5%; in the test on EKVX NSCLC it was 101%; in the test with SN12C renal it was 71.9%; in the test with UO-31 renal, -80.8% (active); in the test on TK-10 renal it was 115%; in the test with ACHN renal it was 96.6%. Moreover, the growth is 28.5% in the test on CCRF-CEM leukemia; 23.4% in the test on MOLT-4 leukemia; -17.8% (active) in the test with SR leukemia; 86.3% in the test on RPMI-8226 leukemia; -61.4% (active) in the test on OVCAR-8 ovarian; 108% in the test on OVCAR-5 ovarian. The growth is 103% with OVCAR-4 ovarian; 96.9% in the test with SK-OV-3 ovarian; -69.5% (active) in the test on IGROV1 ovarian; 85.2% in the test on OVCAR-3 ovarian; 82.5% with HS 578T breast; 104% with NCI/ADR-RES ovarian.

Turning to `CC1(C)N=C(N)N=C(N)N1c1cccc(CCCCc2ccccc2)c1`, the growth with SK-MEL-2 melanoma is 7.3% (active); in the test on EKVX NSCLC, 7.11% (active); in the test with SN12C renal, 9.06% (active); with UO-31 renal, 27.2%; in the test with TK-10 renal, 17.9%; with ACHN renal, 33%. Moreover, the growth in the test with A498 renal was 61.7%; in the test with MOLT-4 leukemia, -35.9% (active); in the test with RPMI-8226 leukemia it was -50% (active); with OVCAR-8 ovarian it was 0.546% (active); with OVCAR-5 ovarian it was 38.5%; with OVCAR-4 ovarian, 7.12% (active). For the same compound, the growth with SK-OV-3 ovarian was 30.3%; with OVCAR-3 ovarian, -16.8% (active); in the test with HS 578T breast, 66.5%; with NCI/ADR-RES ovarian, 90.3%.

For `COc1cc(NS(=O)(=O)c2ccc(N)cc2)ncn1`, the growth was 160% with SK-MEL-2 melanoma; 102% with EKVX NSCLC; 93.8% in the test on SN12C renal; 86.2% in the test on UO-31 renal; 130% with TK-10 renal; 94.6% in the test on CAKI-1 renal. For the same compound, the growth with A498 renal is 106%; in the test with CCRF-CEM leukemia, 105%; in the test with MOLT-4 leukemia, 99.6%; in the test on SR leukemia, 97.2%; with RPMI-8226 leukemia, 109%; in the test with OVCAR-8 ovarian it was 102%. For the same compound, the growth with OVCAR-4 ovarian was 114%; in the test with SK-OV-3 ovarian, 107%; with IGROV1 ovarian it was 118%; in the test on OVCAR-3 ovarian, 115%; in the test with HS 578T breast it was 105%; with NCI/ADR-RES ovarian, 103%.
